Experimental findings from PubChem BioAssay (NCI) are described below.

Assay [1] is described as follows: NCI Yeast Anticancer Drug Screen. Data for the rad50 strain (AID 155).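 Further: 0% = growth of vehicle-only cultures of the same strain.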 As to conditions: S. cerevisiae rad50 strain growth inhibition, active compounds read high. An outline of the steps:
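Yeast carrying a defined DNA repair defect were exposed to test compounds, and growth was compared with vehicle-treated controls to give percent inhibition.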

Assay [2] is described as follows: NCI Yeast Anticancer Drug Screen. Data for the mec2-1 strain (AID 157). As to conditions: S. cerevisiae mec2-1 strain, active compounds read high. An outline of the steps:
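Test agents were screened against the mec2-1 yeast strain, with defined DNA repair or cell cycle alteration. Growth was scored as inhibition against vehicle-only controls.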

Assay [3] can be described thus: NCI Yeast Anticancer Drug Screen. Data for the sgs1 mgt1 strain (AID 161).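 Further: 0% = growth of cultures given vehicle only.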 As to conditions: S. cerevisiae sgs1 mgt1 strain, active compounds read high. An outline of the steps:
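Test agents were incubated with a DNA-repair-mutant yeast strain. Growth was then read and compared against vehicle-treated controls.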

The nature of assay [4]: NCI Yeast Anticancer Drug Screen. Data for the cln2 rad14 strain (AID 165).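 Further: 0% = growth equal to vehicle treated cultures.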 As to conditions: S. cerevisiae cln2 rad14 strain, active compounds read high. In outline: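 Growth of compound-exposed yeast (cln2 rad14 genotype) measured and expressed as inhibition relative to vehicle.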
Assay [5] in a line: NCI Yeast Anticancer Drug Screen. Data for the bub3 strain (AID 167). As to conditions: S. cerevisiae bub3 mutant strain, active compounds read high. An outline of the steps:
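Compounds were applied to a genetically altered yeast strain carrying a cell-cycle control defect. Growth inhibition was scored against vehicle-treated controls.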

Assay [6] can be described thus: NCI Yeast Anticancer Drug Screen. Data for the mlh1 rad18 strain (AID 175). The following applies: S. cerevisiae mlh1 rad18 strain growth inhibition, active compounds read high. In outline: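 In this whole-cell yeast screen, a strain with altered DNA damage repair is challenged with compound, and its growth is measured against matched vehicle-treated controls.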
Where [7] appears, read: at 5.0 µM (retest, dose inferred, filed as 0.5).
Where [8] appears, read: at 50.0 µM (retest, dose inferred, filed as 5.0).

About 79,000 compounds went through this panel and 15% of them were active in at least one assay; those are over-represented in the sample as a whole. A number with no mark means an inactive call. The source made the active and inactive calls. No stated cut-off is given here; in the data, active means growth inhibition above about 70%; inactive means the rest.

As to `Cc1ccc(C)c(NC(=O)CCC(=O)CC(=O)c2ccncc2)c1`, the growth inhibition in assay [1] (setting [7]) was -4%; in assay [1] (setting [8]), 12%; in assay [1] (at 50.0 µM), -32%; in assay [2] (setting [7]), 3%; in assay [2] (setting [8]), 4%; in assay [2] (at 50.0 µM), 7.45%. The growth inhibition was 8% in assay [3] (setting [7]); 4% in assay [3] (setting [8]); 16.8% in assay [3] (at 50.0 µM); -4% in assay [4] (setting [7]); 3% in assay [4] (setting [8]); 1.25% in assay [4] (at 50.0 µM). The growth inhibition in assay [5] (setting [7]) is -7%; in assay [5] (setting [8]), 4%; in assay [5] (at 50.0 µM), 10.7%; in assay [6] (setting [7]) it was 0%; in assay [6] (setting [8]) it was -1%; in assay [6] (at 50.0 µM) it was 24.1%.

Consider `CN1CCN=C1c1ccc(NC(=O)Nc2ccc(NC(=O)Nc3ccc(C4=NCCN4C)cc3)cc2)cc1`, for which the growth inhibition is -1% in assay [1] (setting [7]); 80% (active) in assay [1] (setting [8]); 84.8% (active) in assay [1] (at 50.0 µM); -15% in assay [2] (setting [7]); 85% (active) in assay [2] (setting [8]); 86.5% (active) in assay [2] (at 50.0 µM). Besides, the growth inhibition is -15% in assay [3] (setting [7]); 74% (active) in assay [3] (setting [8]); 90% (active) in assay [3] (at 50.0 µM); -10% in assay [4] (setting [7]); 61% in assay [4] (setting [8]); 50.8% in assay [4] (at 50.0 µM). Moreover, the growth inhibition in assay [5] (setting [7]) was -2%; in assay [5] (setting [8]), 83% (active); in assay [5] (at 50.0 µM) it was 92% (active); in assay [6] (setting [7]), 1%; in assay [6] (setting [8]), 83% (active); in assay [6] (at 50.0 µM), 93.8% (active).

For the compound `C=C1N(S(=O)(=O)c2ccc(C)cc2)C(=O)OCC12CCCC2`, the growth inhibition in assay [1] (setting [7]) is -22%; in assay [1] (setting [8]), 3%; in assay [1] (at 50.0 µM), 2.2%; in assay [2] (setting [7]), -15%; in assay [2] (setting [8]), -21%; in assay [2] (at 50.0 µM) it was -1.5%. Besides, the growth inhibition was -21% in assay [3] (setting [7]); 9% in assay [3] (setting [8]); 20% in assay [3] (at 50.0 µM); -21% in assay [4] (setting [7]); 5% in assay [4] (setting [8]); 8.9% in assay [4] (at 50.0 µM). In addition, the growth inhibition in assay [5] (setting [7]) is -16%; in assay [5] (setting [8]), 43%; in assay [5] (at 50.0 µM), 54.2%; in assay [6] (setting [7]), -24%; in assay [6] (setting [8]), -2%; in assay [6] (at 50.0 µM) it was 3.5%.

In the case of `O=C(N/N=C/c1ccccc1[O-])c1ccccc1O.O=C(N/N=C/c1ccccc1[O-])c1ccccc1O.[Mn+2]`, the growth inhibition is 48% in assay [1] (setting [7]); 99% (active) in assay [1] (setting [8]); 99.2% (active) in assay [1] (at 50.0 µM); 39% in assay [2] (setting [7]); 98% (active) in assay [2] (setting [8]); 99.8% (active) in assay [2] (at 50.0 µM). The growth inhibition was 63% in assay [3] (setting [7]); 100% (active) in assay [3] (setting [8]); 97.7% (active) in assay [3] (at 50.0 µM); 28% in assay [4] (setting [7]); 99% (active) in assay [4] (setting [8]); 99% (active) in assay [4] (at 50.0 µM). Moreover, the growth inhibition in assay [5] (setting [7]) was 48%; in assay [5] (setting [8]), 99% (active); in assay [5] (at 50.0 µM), 99.6% (active); in assay [6] (setting [7]), 40%; in assay [6] (setting [8]) it was 99% (active); in assay [6] (at 50.0 µM), 97.8% (active).

On to `COc1cc(/C=C/C(=N\NC(=O)c2ccccc2)c2sc(Nc3ccc(Cl)c(Cl)c3)nc2C)ccc1O`, for which the growth inhibition in assay [1] (setting [7]) is 49%; in assay [1] (setting [8]), 49%; in assay [1] (at 50.0 µM), 91.2% (active); in assay [2] (setting [7]), 29%; in assay [2] (setting [8]), 29%; in assay [2] (at 50.0 µM) it was 89.8% (active). Moreover, the growth inhibition is 52% in assay [3] (setting [7]); 52% in assay [3] (setting [8]); 89.7% (active) in assay [3] (at 50.0 µM); 14% in assay [4] (setting [7]); 14% in assay [4] (setting [8]); 88.2% (active) in assay [4] (at 50.0 µM). The growth inhibition is 28% in assay [5] (setting [7]); 28% in assay [5] (setting [8]); 90.5% (active) in assay [5] (at 50.0 µM); 30% in assay [6] (setting [7]); 30% in assay [6] (setting [8]); 88.9% (active) in assay [6] (at 50.0 µM).

Take `CC1=C(C#N)C(=O)OC1(C)C(CC(=O)c1ccccc1)c1ccccc1` (stereo not given): the growth inhibition is 0% in assay [1] (setting [7]); 3% in assay [1] (setting [8]); -5.3% in assay [1] (at 50.0 µM); 5% in assay [2] (setting [7]); 6% in assay [2] (setting [8]); 4.45% in assay [2] (at 50.0 µM). Besides, the growth inhibition in assay [3] (setting [7]) was 20%; in assay [3] (setting [8]), 16%; in assay [3] (at 50.0 µM) it was 4.45%; in assay [4] (setting [7]) it was 3%; in assay [4] (setting [8]) it was 4%; in assay [4] (at 50.0 µM), 49.8%. Also, the growth inhibition in assay [5] (setting [7]) is 2%; in assay [5] (setting [8]), 11%; in assay [5] (at 50.0 µM) it was 11.8%; in assay [6] (setting [7]), 26%; in assay [6] (setting [8]), 23%; in assay [6] (at 50.0 µM), 1.85%.

`CN1/C(=C/C=C/C(I)=C/C=C/C2=[N+](C)c3ccccc3C2(C)C)C(C)(C)c2ccccc21`: the growth inhibition is 1% in assay [1] (setting [7]); 88% (active) in assay [1] (setting [8]); 60.5% in assay [1] (at 50.0 µM); 8% in assay [2] (setting [7]); 89% (active) in assay [2] (setting [8]); 50.1% in assay [2] (at 50.0 µM). The growth inhibition in assay [3] (setting [7]) is -4%; in assay [3] (setting [8]), 92% (active); in assay [3] (at 50.0 µM), 80.6% (active); in assay [4] (setting [7]) it was 8%; in assay [4] (setting [8]), 71% (active); in assay [4] (at 50.0 µM), 79.4% (active). The growth inhibition in assay [5] (setting [7]) was -2%; in assay [5] (setting [8]), 89% (active); in assay [5] (at 50.0 µM), 76.3% (active); in assay [6] (setting [7]), -1%; in assay [6] (setting [8]), 89% (active); in assay [6] (at 50.0 µM), 84.7% (active).

`Fc1cccc(NC(=S)SCc2ccco2)c1`: the growth inhibition in assay [1] (setting [7]) is 9%; in assay [1] (setting [8]) it was 84% (active); in assay [1] (at 50.0 µM) it was 97.7% (active); in assay [2] (setting [7]), -1%; in assay [2] (setting [8]) it was 93% (active); in assay [2] (at 50.0 µM) it was 84.2% (active). For the same compound, the growth inhibition is 2% in assay [3] (setting [7]); 80% (active) in assay [3] (setting [8]); 96% (active) in assay [3] (at 50.0 µM); -2% in assay [4] (setting [7]); 45% in assay [4] (setting [8]); 61.2% in assay [4] (at 50.0 µM). The growth inhibition was -11% in assay [5] (setting [7]); 61% in assay [5] (setting [8]); 82% (active) in assay [5] (at 50.0 µM); -1% in assay [6] (setting [7]); 89% (active) in assay [6] (setting [8]); 97.2% (active) in assay [6] (at 50.0 µM).

Turning to `COc1cccc(-c2cc(=O)c3c(C)ccnc3[nH]2)c1`, the growth inhibition in assay [1] (setting [7]) is 8%; in assay [1] (setting [8]), 8%; in assay [1] (at 50.0 µM), 80.5% (active); in assay [2] (setting [7]) it was 4%; in assay [2] (setting [8]), 4%; in assay [2] (at 50.0 µM), 49.8%. Besides, the growth inhibition in assay [3] (setting [7]) is 15%; in assay [3] (setting [8]) it was 15%; in assay [3] (at 50.0 µM) it was 70.8% (active); in assay [4] (setting [7]) it was -4%; in assay [4] (setting [8]), -4%; in assay [4] (at 50.0 µM), 30%. For the same compound, the growth inhibition in assay [5] (setting [7]) was -9%; in assay [5] (setting [8]) it was -9%; in assay [5] (at 50.0 µM), 68%; in assay [6] (setting [7]), 14%; in assay [6] (setting [8]), 14%; in assay [6] (at 50.0 µM), 61.8%.

For `CC(=O)Oc1c(O)c2ccccc2c2ccccc12`, the growth inhibition in assay [1] (setting [7]) was 6%; in assay [1] (setting [8]), 93% (active); in assay [1] (at 50.0 µM), 99.5% (active); in assay [2] (setting [7]), -5%; in assay [2] (setting [8]), 97% (active); in assay [2] (at 50.0 µM) it was 99.2% (active). Moreover, the growth inhibition in assay [3] (setting [7]) was 2%; in assay [3] (setting [8]), 83% (active); in assay [3] (at 50.0 µM), 99.3% (active); in assay [4] (setting [7]), -11%; in assay [4] (setting [8]), 95% (active); in assay [4] (at 50.0 µM), 97.5% (active). Also, the growth inhibition in assay [5] (setting [7]) was 5%; in assay [5] (setting [8]) it was 96% (active); in assay [5] (at 50.0 µM), 99.5% (active); in assay [6] (setting [7]) it was -4%; in assay [6] (setting [8]), 92% (active); in assay [6] (at 50.0 µM) it was 98.9% (active).
